PfHsp90 set2: inhibits growth of yeast expressing Plasmodium falciparum Hsp90; AID 504621; inhibition, % at 9.4 µM; 0.32% of 310,000 active; S. cerevisiae expressing PfHsp90, BacTiter-Glo ATP, 48 h; yeast lacking PDR1 and PDR3 efflux regulators;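 active = every replicate shows inhibition above about 80%, whatever the replicate mean, limit read from the data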;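 note: 0% = DMSO neutral controls and 100% = 20 µM radicicol positive controls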
SKKanGAS inh: blocks kanamycin growth of S. pyogenes SKKanGAS strain | inhibition, % at 7.5 µM | AID 1662 | BacTiter-Glo, 6 h | 1.3% of 300,000 active;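 active = mean replicate score, as percent of positive control median, at least 50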;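 note: strain carries kanamycin resistance gene driven by streptokinase promoter and grows in 40 µg/ml kanamycin; loss of luminescence reflects streptokinase promoter inhibition or plain growth inhibition; 0% = median of DMSO wells and 100% = positive control at its reference dose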
tim10-1 inh: tim10-1 yeast growth inhibition; S. cerevisiae tim10-1 ts strain growth, BacTiter-Glo, 24 h; inhibition, % at 20 µM; 2.2% of 330,000 active; AID 463190;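 active = inhibition of at least 40%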;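 note: mutant grown at 25 °C; 0% = DMSO wells with yeast and 100% = wells holding no yeast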
tim23-1 inh: inhibits growth of tim23-1 mutant yeast | inhibition, % at 20 µM | 1.3% of 330,000 active | S. cerevisiae tim23-1 growth, BacTiter-Glo luminescence, 24 h | AID 463212;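 active = growth inhibition of the mutant yeast at or above 50%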;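 note: temperature-sensitive mutant grown at 25 °C; plate controls were DMSO-treated mutant yeast for no effect and medium wells lacking yeast for full effect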
TIM10 inh: growth inhibitors of TIM10 yeast strain; S. cerevisiae TIM10 strain growth, BacTiter-Glo luminescence, 24 h; 1.4% of 330,000 active; inhibition, % at 10 µM;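 active = inhibition of 40% or more at the single tested concentration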;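 note: wild-type TIM10 isogenic control strain grown at permissive 25 °C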
NLRP3 yeast inh: NALP3 inhibition in yeast; Yeast reconstituted NLRP3/ASC/caspase-1, beta-gal luminescence, 24 h; inhibition, % at 10 µM; 0.39% of 330,000 active; AID 2825;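 active = inhibition of 50% or more; inactive = inhibition below 50%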;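 note: plate controls were induced DMSO wells for no effect and uninduced yeast grown without galactose for full effect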
tim10-1 confirm: confirmation of tim10-1 mutant yeast growth inhibitors; shares compounds with tim10-1 inh; 56% of 7,400 active; inhibition, % at 20 µM; S. cerevisiae tim10-1 ts strain growth, BacTiter-Glo, 24 h;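 active = inhibition of yeast growth at or above a set limit in either of two repeat tests at 20 µM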;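 note: tim10-1 mutant grown at permissive 25 °C to find synthetic lethal compounds; 0% = DMSO yeast wells and 100% = medium wells without yeast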
TIM10 conf: confirmation of TIM10 yeast growth inhibitors; shares compounds with TIM10 inh; S. cerevisiae tim10 strain growth, BacTiter-Glo luminescence, 24 h; inhibition, % at 10 µM; 63% of 4,600 active;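 active = inhibition of yeast growth at or above a set limit in either of two replicates at 10 µM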;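 note: this counterscreen used the strain with wild-type TIM10; 0% = yeast with DMSO and 100% = medium wells lacking yeast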
Starred values were filed as active, the others as inactive; ? = inconclusive; . = not tested or not shown. Rows were chosen to be rich in hits. Some 4.6% of all compounds tested hit in one or more screens of this group.

SMILES | PfHsp90 set2 | SKKanGAS inh | tim10-1 inh | tim23-1 inh | TIM10 inh | NLRP3 yeast inh | tim10-1 confirm | TIM10 conf
O=C(Nc1nnc(C2=COCCO2)o1)c1ccc(S(=O)(=O)N2CCCC2)cc1 | -4 | 2 | -2 | 2 | 3 | 9 | . | .
CN(C)CCCN(C(=O)c1cc(Cl)sc1Cl)c1nc2cc3c(cc2s1)OCO3 | -10 | 0 | 63* | 46 | 46* | 34 | 55* | 34*
O=C(Nc1ccccc1)C1=C[C@H](c2ccccc2)C[C@H](OCCCCO)O1 | 17 | 6 | 20 | 17 | -16 | 13 | . | .
O=C(CCS(=O)(=O)c1ccccc1)N(CCCN1CCOCC1)c1nc2ccccc2s1 | 26 | -2 | 48* | 42 | 53* | 49 | 31 | 64*
O=Cc1coc2c(ccc3ccccc32)c1=O | . | 10 | 41* | 44 | 58* | 10 | 34* | 78*
c1ccc(-c2nnc(-c3ccccn3)nc2NC2CCCCC2)cc1 | 103* | 104* | 47* | 17 | 67* | 5 | 36* | 63*
CCOc1ccccc1C(O)C1=CC(=O)c2ccccc2C1=O (stereo not drawn) | -5 | . | . | . | . | . | . | .
COc1cn(-c2ccccc2)nc1C(=O)Nc1ccccc1 | 2 | -6 | -11 | 19 | 18 | 26 | . | .
CCCC(=O)Nc1sc2c(c1C(=O)Nc1ccccn1)CCCC2 | 8 | 7 | 45* | 25 | 25 | 26 | 23 | .
CC(=O)OCn1ncc(N2CCOCC2)c(Br)c1=O | -1 | 5 | 1 | -1 | 4 | 11 | . | .
CC1CCN(C(=O)c2cc(Cl)ccc2NC(=O)c2ccco2)CC1 | -28 | 0 | -38 | 13 | -6 | 2 | . | .
CCOC(=O)N1CCN(c2ncnc3c2oc2nc(C(C)C)c4c(c23)CCC4)CC1 | . | -1 | 44* | 41 | 46* | 15 | 34* | 37*
CCCCNC(=O)/C(C#N)=C/c1cccnc1 | 15 | -1 | 44* | 50 | 50* | 18 | 35* | 39*
CCOC(=O)c1sc(NC(=O)Cc2c(F)cccc2Cl)nc1C | . | 12 | 47* | 47 | 44* | 1 | 43* | 36*
C=CCc1ccccc1Oc1cc(OC)nc(N)n1 | -8 | . | 19 | 16 | 0 | 1 | . | .
O=C1/C(=C\c2ccc(-c3ccccc3[N+](=O)[O-])o2)C(c2ccccc2)=NN1c1ccccc1 | . | 25 | 11 | 18 | 26 | 21 | . | .
N/C(=N\OC(=O)c1ccc(Br)cc1)c1ccccc1 | . | 6 | 55* | 40 | 50* | 15 | 52* | 67*
COc1cc(C(=O)Oc2ccc3ccc(O)cc3c2)cc(OC)c1OC | -21 | 7 | 47* | 44 | 42* | -5 | 32* | 39*
CCOC(=O)n1cnc2nc(N)nc(SC)c21 | -11 | . | . | . | . | . | . | .
COc1ccc(-n2c(=S)[nH]c3cc(C(=O)NCc4cccnc4)ccc3c2=O)cc1 | -2 | -2 | 2 | -1 | -16 | 17 | . | .
Cc1ccc2nc(-c3ccncc3)c(Nc3ccccc3)n2c1 | 0 | -6 | 11 | 21 | 26 | 21 | . | .
CCn1c(/C=C/c2ccccc2Cl)nc2ccccc2c1=O | -28 | 6 | 32 | 27 | 11 | 11 | . | .
Cc1ccc(-n2nnnc2C(Cl)(Cl)c2nnnn2-c2ccc(C)cc2)cc1 | 128* | -19 | 45* | 48 | 62* | 50 | 15 | 75*
CCOC(=O)C(C(=O)OCC)C(Nc1cccc(Br)c1)c1ccccc1 (stereo not drawn) | 32 | -5 | 55* | 42 | 53* | 44 | 37* | 43*
CCCCS(=O)(=O)/C=C\C=C/S(=O)(=O)CCCC | 17 | -3 | 70* | 43 | 59* | 5 | 42* | 61*
SMILES | PfHsp90 set2 | SKKanGAS inh | tim10-1 inh | tim23-1 inh | TIM10 inh | NLRP3 yeast inh | tim10-1 confirm | TIM10 conf
CN(C)S(=O)(=O)N1CCN(c2cc(Cl)ccc2Cl)CC1 | 2 | 5 | 43* | 28 | -13 | 14 | 20 | .
O=C(O)CCC(=O)Nc1ccc(Oc2ncnc3cc(Cl)ccc23)nc1 | . | -1 | -13 | 3 | 4 | 10 | . | .
COc1ccc(Cl)cc1C(=O)NNC(=O)c1cccc([N+](=O)[O-])c1 | 12 | 6 | -18 | -8 | -25 | 9 | . | .
CNC(=S)N1CCC(c2nc3ccccc3s2)CC1 | 16 | 14 | 1 | 12 | -9 | 10 | . | .
CCc1nc(Nc2ccncc2)c2oc3ccccc3c2n1 | 5 | 0 | 6 | -2 | 6 | -3 | . | .
COc1cccc(/C=C2\N=C(SC)SC2=O)c1OC | 21 | 14 | 29 | 18 | 28 | 12 | . | .
CCCCOP(=O)(c1ccc(N(C)C)cc1)C(O)c1ccc(OC)cc1 (stereo not drawn) | 4 | -2 | 20 | 23 | 7 | -7 | . | .
Cc1ccc(Oc2nnc(-c3cccs3)c3ccccc23)cc1C | 17 | 11 | 46* | 42 | 46* | 16 | 20 | 13
Cc1ccc2c(c1)Oc1ccc(NC(=O)CCl)cc1C(=O)N2 | 8 | -17 | 43* | 44 | 50* | -26 | 30* | 33*
Cc1cccc(NC(=O)c2ccc([N+](=O)[O-])s2)c1C | 13 | 14 | 66* | 16 | 61* | -2 | 55* | 53*
CC1CCCCN1S(=O)(=O)c1ccc2c(c1)CCN2C(=O)C1CCC1 (stereo not drawn) | 22 | 0 | 42* | -19 | 44* | 32 | 40* | 20
CCOc1ccccc1NC(=O)C1C2CCC3C(CCC21)C3(Cl)Cl (stereo not drawn) | 7 | 4 | 40 | 32 | 47* | 0 | 31* | 43*
CCCN(CCC)C1CC(=O)N(Cc2ccccc2)C1=O (stereo not drawn) | ? | 12 | 53* | 34 | 42* | 14 | 47* | 39*
CCOC(=O)c1ccc(NC(=O)c2nc[nH]c2C(=O)N[C@@H](CC(C)C)C(=O)OC(C)(C)C)cc1 | -22 | 21 | 18 | 15 | 10 | 9 | . | .
Cc1cc(C)n(-c2nc(NC(C)C)nc(NC(C)C)n2)n1 | -23 | 3 | 39 | 37 | 0 | -3 | . | .
Cc1nnc(SCc2cccc([N+](=O)[O-])c2)[nH]c1=O | -7 | 2 | 2 | 8 | 8 | -1 | . | .
CN(C)C(=O)c1ccc(NC(=O)CN2CCc3cc4c(cc3C2)OCCCO4)cc1 | 27 | -1 | 13 | 5 | -1 | 9 | . | .
CCOC(=O)C1CCN(S(=O)(=O)c2cc3c4c(c2)C(C)C(=O)N4CCC3)CC1 (stereo not drawn) | -6 | -1 | 17 | 11 | -5 | 11 | . | .

Assay outcomes deposited in PubChem BioAssay by several laboratories.
